We go through six sequences from paper PMC8384837, “Expanding the binding specificity for RNA recognition by a PUF domain”.

Holding throughout (test): yeast three-hybrid, YBZ-1, SC-Leu-His + 0.5 mM 3-AT, 4 days
Holding throughout (conditions): tags: N-Gal4 AD-HA kept; label: inside an RPR1-promoter hybrid RNA with tandem MS2 sites; ssRNA

Assay [1] addresses PUM1 PUF domain R3-QFR (Homo sapiens, UniProt Q14671 828-1176, C935Q;R936F;Q939R). The method in brief:
(§1)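 Pumilio-1 PUF domain libraries, randomized at the three base-contacting residues of each repeat, were co-expressed with matching RNA elements from a centromeric plasmid in strain YBZ-1, which carries a LexA–MS2 coat fusion and a HIS3 reporter. Transformants grew for four days on SC-Leu (input) or on SC-Leu-His + 0.5 mM 3-AT (selection), and the repeat regions were PCR-amplified and Illumina-sequenced. The interaction score is the log change in variant frequency from input to selection. That logarithm is base 2, with a pseudocount of 1 where a variant was absent.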

Assay [2] concerns the target PUM1 PUF domain R5-DWE (Homo sapiens, UniProt Q14671 828-1176, C1007D;R1008W;Q1011E). The method in brief: as §1
The target in assay [3] is PUM1 PUF domain R4-PYA (Homo sapiens, UniProt Q14671 828-1176, N971P;H972Y;Q975A). The method in brief: as §1
Assay [4] deals with PUM1 PUF domain R4-PWR (Homo sapiens, UniProt Q14671 828-1176, N971P;H972W;Q975R). A digest of the protocol:
as §1

Assay [5] addresses PUM1 PUF domain R2-IFA (Homo sapiens, UniProt Q14671 828-1176, N899I;Y900F;Q903A). A digest of the protocol:
as §1

The target in assay [6] is PUM1 PUF domain R3-HRS (Homo sapiens, UniProt Q14671 828-1176, C935H;Q939S). A digest of the protocol: as §1
For assay [7], the target named is PUM1 PUF domain R7-KHG (Homo sapiens, UniProt Q14671 828-1176, S1079K;N1080H;E1083G). A digest of the protocol:
as §1

Consider “GGCUAGAACUAGUGGAUCCCCCGGCGCCCGGCGGCUCGAGCCCGGGUAAGUGUAACUAGUCUGCAUGCCGCCGGGCGCCAUGCCUGCAGGUCGACUCUAGAAAACAUG”, for which the binding signal in assay [1] was 7.11 log2 enrichment (interaction score).

On to “GGCUAGAACUAGUGGAUCCCCCGGCGCCCGGCGGCUCGAGCCCGGGUAAGUGUAAAUAGUCUGCAUGCCGCCGGGCGCCAUGCCUGCAGGUCGACUCUAGAAAACAUG”, for which the binding signal in assay [2] was 3.79 log2 enrichment (interaction score); in assay [3], 4.99 log2 enrichment (interaction score); in assay [4], 1.17 log2 enrichment (interaction score).

Turning to “GGCUAGAACUAGUGGAUCCCCCGGCGCCCGGCGGCUCGAGCCCGGGUAAGUGUAAAAAGUCUGCAUGCCGCCGGGCGCCAUGCCUGCAGGUCGACUCUAGAAAACAUG”, in assay [5], the binding signal was 4.76 log2 enrichment (interaction score).

Take “GGCUAGAACUAGUGGAUCCCCCGGCGCCCGGCGGCUCGAGCCCGGGUAAGUGUAAGUAGUCUGCAUGCCGCCGGGCGCCAUGCCUGCAGGUCGACUCUAGAAAACAUG”: the binding signal in assay [6] is 2.22 log2 enrichment (interaction score).

In the case of “GGCUAGAACUAGUGGAUCCCCCGGCGCCCGGCGGCUCGAGCCCGGGUAAGUGUACAUAGUCUGCAUGCCGCCGGGCGCCAUGCCUGCAGGUCGACUCUAGAAAACAUG”, the values for the binding signal in assay [3] and in assay [4] were 5.06 log2 enrichment (interaction score) and 5.54 log2 enrichment (interaction score), respectively.

Take “GGCUAGAACUAGUGGAUCCCCCGGCGCCCGGCGGCUCGAGCCCGGGUAAGUAUAAAUAGUCUGCAUGCCGCCGGGCGCCAUGCCUGCAGGUCGACUCUAGAAAACAUG”: the binding signal in assay [7] was 2.59 log2 enrichment (interaction score).
